Test results published in paper PMC11062922 (Nature Chemical Biology, 2023).
Read-outs that look alike come from different tables or passages of the source.

What was measured:
Parameters in all cases: species or system human, MV4-11 + K-562 + COLO205 + SK-N-BE2 + OVCAR-8
[1] = test system: ADRBK1; details: read-out: apparent Kd, n = 1
[2] = test system: AKT2; details: read-out: apparent Kd; compound concentrations:100 nM and 1000 nM (sheet 'Samples'); n = 1
[3] = test system: MAP2K5; details: read-out: apparent Kd; compound concentrations:100 nM and 1000 nM (sheet 'Samples'); n = 1
[4] = test system: RIOK2; details: read-out: apparent Kd; compound concentrations:100 nM and 1000 nM (sheet 'Samples'); n = 1
[5] = test system: RIPK3; details: read-out: apparent Kd; compound concentrations:100 nM and 1000 nM (sheet 'Samples'); n = 1
[6] = test system: CDK6; details: read-out: apparent Kd; compound concentrations: 100 nM and 1000 nM (sheet 'Samples'), CATDS: 8.6240814727830004E-2; n = 1
[7] = test system: CSNK1D; details: read-out: apparent Kd; compound concentrations: 100 nM and 1000 nM (sheet 'Samples'), CATDS: 0.10143186295273; n = 1
[8] = test system: CSNK1E; details: read-out: apparent Kd; compound concentrations: 100 nM and 1000 nM (sheet 'Samples'), CATDS: 9.8095690794025595E-2; n = 1
[9] = test system: MAPK14; details: read-out: apparent Kd; compound concentrations: 100 nM and 1000 nM (sheet 'Samples'), CATDS: 0.129413599974984; n = 1
[10] = test system: PKN3; details: read-out: apparent Kd; compound concentrations: 100 nM and 1000 nM (sheet 'Samples'), CATDS: 0.541648596841942; n = 1
[11] = test system: RIPK2; details: read-out: apparent Kd; compound concentrations: 100 nM and 1000 nM (sheet 'Samples'), CATDS: 0.18182932832718701; n = 1
[12] = test system: TESK2; details: read-out: apparent Kd; compound concentrations: 100 nM and 1000 nM (sheet 'Samples'), CATDS: 8.5548681543300906E-2; n = 1
[13] = test system: TNIK; details: read-out: apparent Kd; compound concentrations: 100 nM and 1000 nM (sheet 'Samples'), CATDS: 8.6694751539446793E-2; n = 1
[14] = test system: ADK; details: read-out: apparent Kd; compound concentrations:100 nM and 1000 nM (sheet 'Samples'); n = 1
[15] = test system: CAMK2B; details: read-out: apparent Kd; compound concentrations:100 nM and 1000 nM (sheet 'Samples'); n = 1
[16] = test system: CAMK2D; details: read-out: apparent Kd; compound concentrations:100 nM and 1000 nM (sheet 'Samples'); n = 1
[17] = test system: CSNK1G1; details: read-out: apparent Kd; compound concentrations:100 nM and 1000 nM (sheet 'Samples'); n = 1
[18] = test system: EIF2AK1; details: read-out: apparent Kd; compound concentrations:100 nM and 1000 nM (sheet 'Samples'); n = 1
[19] = test system: ERN2; details: read-out: apparent Kd; compound concentrations:100 nM and 1000 nM (sheet 'Samples'); n = 1
[20] = test system: FN3KRP; details: read-out: apparent Kd; compound concentrations:100 nM and 1000 nM (sheet 'Samples'); n = 1
[21] = test system: FN3K; details: read-out: apparent Kd; compound concentrations:100 nM and 1000 nM (sheet 'Samples'); n = 1
[22] = test system: ICK; details: read-out: apparent Kd; compound concentrations:100 nM and 1000 nM (sheet 'Samples'); n = 1
[23] = test system: LATS1; details: read-out: apparent Kd; compound concentrations:100 nM and 1000 nM (sheet 'Samples'); n = 1
[24] = test system: MAP2K1; details: read-out: apparent Kd; compound concentrations: 100 nM and 1000 nM (sheet 'Samples'), CATDS: 0.123510753631687; n = 1
[25] = test system: MAP2K2; details: read-out: apparent Kd; compound concentrations:100 nM and 1000 nM (sheet 'Samples'); n = 1
[26] = test system: MAPK3; details: read-out: apparent Kd; compound concentrations:100 nM and 1000 nM (sheet 'Samples'); n = 1
[27] = test system: NEK2; details: read-out: apparent Kd; compound concentrations:100 nM and 1000 nM (sheet 'Samples'); n = 1
[28] = test system: NQO2; details: read-out: apparent Kd; compound concentrations:100 nM and 1000 nM (sheet 'Samples'); n = 1
[29] = test system: NUAK1; details: read-out: apparent Kd; compound concentrations:100 nM and 1000 nM (sheet 'Samples'); n = 1
[30] = test system: PAK6; details: read-out: apparent Kd; compound concentrations:100 nM and 1000 nM (sheet 'Samples'); n = 1
[31] = test system: PBK; details: read-out: apparent Kd; compound concentrations:100 nM and 1000 nM (sheet 'Samples'); n = 1
[32] = test system: PDXK; details: read-out: apparent Kd; compound concentrations:100 nM and 1000 nM (sheet 'Samples'); n = 1
[33] = test system: PFKP; details: read-out: apparent Kd; compound concentrations:100 nM and 1000 nM (sheet 'Samples'); n = 1
[34] = test system: PRKX;PRKY; details: read-out: apparent Kd; compound concentrations:100 nM and 1000 nM (sheet 'Samples'); n = 1
[35] = test system: TESK1; details: read-out: apparent Kd; compound concentrations:100 nM and 1000 nM (sheet 'Samples'); n = 1
[36] = test system: TP53RK; details: read-out: apparent Kd; compound concentrations:100 nM and 1000 nM (sheet 'Samples'); n = 1

SMILES: O=C(O)C(F)(F)F.O=C(O[C@H]1CN[C@H](C#Cc2cc3ncnc(Nc4ccc(Cc5ccccc5)cc4)c3s2)C1)N1CCOCC1 [GSK238583A]
- potency estimated from few doses ([1]; compound concentrations:100 nM and 1000 nM (sheet 'Samples')): 1670 nM
- potency estimated from few doses [2]: 1770 nM
- potency estimated from few doses [3]: 646 nM
- potency estimated from few doses [4]: 2420 nM
- potency estimated from few doses [5]: 2260 nM

SMILES: CCc1nc(-c2cccc(C)c2)c(-c2ccncc2)s1 [TPKI-106]
- potency estimated from few doses ([1]; compound concentrations: 100 nM and 1000 nM (sheet 'Samples'), CATDS: 9.0460214145081597E-2): 1680 nM
- potency estimated from few doses [6]: 1950 nM
- potency estimated from few doses [7]: 1230 nM
- potency estimated from few doses [8]: 1340 nM
- potency estimated from few doses [9]: 691 nM
- potency estimated from few doses [10]: 57.5 nM
- potency estimated from few doses [11]: 349 nM
- potency estimated from few doses [12]: 2000 nM
- potency estimated from few doses [13]: 1910 nM

SMILES: C[C@@H](c1ccccc1)[C@@H](C(=O)Nc1ccc(I)cc1F)N1C(=O)N[C@H](c2ccc(OC[C@H](O)CO)cc2)C1=O [RO5068760-000]
- potency estimated from few doses [14]: 1000 nM
- potency estimated from few doses [15]: 544 nM
- potency estimated from few doses [16]: 450 nM
- potency estimated from few doses [17]: 2040 nM
- potency estimated from few doses [18]: 1390 nM
- potency estimated from few doses [19]: 1170 nM
- potency estimated from few doses [20]: 959 nM
- potency estimated from few doses [21]: 1200 nM
- potency estimated from few doses [22]: 1310 nM
- potency estimated from few doses [23]: 1760 nM
- potency estimated from few doses [24]: 183 nM
- potency estimated from few doses [25]: 165 nM
- potency estimated from few doses [26]: 1330 nM
- potency estimated from few doses [27]: 1570 nM
- potency estimated from few doses [28]: 787 nM
- potency estimated from few doses [29]: 1920 nM
- potency estimated from few doses [30]: 1730 nM
- potency estimated from few doses [31]: 2030 nM
- potency estimated from few doses [32]: 612 nM
- potency estimated from few doses [33]: 2220 nM
- potency estimated from few doses [34]: 1130 nM
- potency estimated from few doses [35]: 543 nM
- potency estimated from few doses [36]: 1620 nM
